Reference: PubChem BioAssay (NCI)
This is part of a sample that, as a whole, favours compounds with a hit. Of some 83,000 tested, about 20% had one in any assay.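 Step 1: grow cells in 96-well plates. Step 2: add test compound at a single concentration. Step 3: incubate 48 h. Step 4: record percent growth.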 Activity calls are given as the source filed them. How the source made its calls: active means growth percent below 10; inactive means the rest.

Legend:
Experiment in all cases: NCI-60 one-dose screen, 48 h (100 = growth as untreated, 0 = no growth, -100 = all killed)
Conditions in all cases: 10 µM unless noted
[1] = test system: SK-MEL-2 melanoma
[2] = test system: EKVX NSCLC
[3] = test system: SN12C renal
[4] = test system: UO-31 renal
[5] = test system: TK-10 renal
[6] = test system: ACHN renal
[7] = test system: A498 renal
[8] = test system: CCRF-CEM leukemia
[9] = test system: MOLT-4 leukemia
[10] = test system: SR leukemia

Measured: growth

COc1ccc2c(c1)Oc1nc(N)c(C#N)c(N)c1C2Sc1ccc(O)cc1 (stereo not given)
inactive: [1] 87.5% | [2] 77.7% | [3] 89.4% | [4] 68.3% | [5] 98.5% | [6] 94.2% | [7] 91.4% | [8] 16.5% | [9] 34.7% | [10] 13.7%

CCOC(=O)C(=Cc1c(-c2ccccc2)[nH]c2ccccc12)C(=O)OCC
inactive: [2] 71.1% | [3] 65.6% | [4] 33.5% | [5] 92.2% | [6] 54% | [7] 74.1% | [10] 10%
active: [1] -3.76% | [8] 4.23% | [9] 1.38%

C#CCN1C(=O)c2ccccc2N(CC#C)C12CCN(Cc1cn(CC(=O)Nc3ccccc3C(N)=O)nn1)CC2
inactive: [1] 98.8% | [2] 78.6% | [3] 88.9% | [4] 59.3% | [5] 82.8% | [6] 92.5% | [7] 75.8% | [8] 84.3% | [9] 83.2% | [10] 64.6%

COc1cc(NC(=O)COc2cc(C)nc3ccc(OC)cc23)cc(OC)c1
inactive: [1] 92.2% | [2] 91.5% | [3] 88.9% | [4] 69.8% | [5] 96.5% | [6] 82% | [7] 63.7% | [8] 82% | [9] 89.9%
active: [10] -8.57%

COc1ccc(/C=C/C(=O)Nc2ncnc3nc[nH]c23)cc1
inactive: [1] 96.2% | [2] 100% | [3] 96.2% | [4] 87.8% | [5] 103% | [6] 111% | [7] 108% | [8] 79.2% | [9] 68.9% | [10] 73.4%

CC(=O)OC[C@]12CC[C@@H](c3cn(Cc4ccc(Cn5cc([C@@H]6CC[C@]7(COC(C)=O)CC[C@]8(C)[C@H](CC[C@@H]9[C@@]%10(C)CC[C@H](OC(C)=O)C(C)(C)[C@@H]%10CC[C@]98C)[C@@H]67)nn5)cc4)nn3)[C@@H]1[C@H]1CC[C@@H]3[C@@]4(C)CC[C@H](OC(C)=O)C(C)(C)[C@@H]4CC[C@@]3(C)[C@]1(C)CC2
inactive: [1] 97% | [2] 104% | [3] 106% | [4] 90.7% | [5] 95.1% | [6] 97.1% | [7] 105% | [8] 102% | [9] 97.1% | [10] 98%

CCN(CC)c1ccc2c(c1)Oc1nc(N)c(C#N)c(N)c1C2Sc1ccc(OC)cc1 (stereo not given)
active: [1] -61.2% | [2] 4.46% | [3] 4.18% | [4] -44.7% | [8] 0.612% | [9] 2.47% | [10] -9.3%
inactive: [5] 23.1% | [6] 32.2% | [7] 106%

COc1ccc(-c2cc(C(=O)N3N=C(c4ccc(N)cc4)CC3c3ccc(OC)cc3)c3cc(OC)ccc3n2)cc1 (stereo not given)
inactive: [1] 64.5% | [2] 68.9% | [3] 61.8% | [4] 56.6% | [5] 93.8% | [6] 54.5% | [7] 71.3% | [8] 63.3% | [9] 54.5% | [10] 19.4%

O=C1NN(c2ccccc2)C(c2ccc3c(c2)OCO3)N2CCC[C@@H]12 (stereo not given in full)
inactive: [1] 89.8% | [2] 102% | [3] 110% | [4] 85.4% | [5] 92.2% | [6] 101% | [7] 97.5% | [8] 108% | [9] 102% | [10] 92.1%

Cc1nc2sc(C(=O)Nc3cccc4ccccc34)c(N)c2cc1C(C)O (stereo not given)
active: [8] 9.13%
inactive: [1] 36.5% | [2] 36.7% | [3] 36% | [4] 48.6% | [5] 75.2% | [6] 42.8% | [7] 24.2% | [9] 13.3% | [10] 12.3%

O=C(Nc1nc2ccc(C(F)(F)F)cc2s1)c1cc(Cl)ccc1O
active: [1] -11.4% | [2] -1.23% | [3] 9.78% | [4] 7.2% | [5] 4.94% | [6] 2.6% | [7] -26.8% | [9] 1.46% | [10] 0.767%
inactive: [8] 15%

Nn1c(SCC(=O)Nc2ccc(Cl)cc2)nnc1-c1cc(F)c(Cl)cc1Cl
inactive: [1] 83.4% | [2] 90.9% | [3] 97.8% | [4] 69.9% | [5] 97.6% | [6] 87.2% | [7] 65.2% | [8] 92.8% | [9] 80.4% | [10] 56.5%

COc1ccc(C(=O)c2cc(OC)c(OC)c(OC)c2)cc1OC(=O)CCl
inactive: [1] 26.1% | [2] 70.2% | [3] 32% | [4] 44.8% | [5] 63.6% | [6] 40.2% | [7] 59.3% | [8] 14.9% | [9] 18.4% | [10] 13.4%

COC(=O)c1cncc(C(=O)Nc2ccc(-n3cnc4ccccc43)cc2)c1
inactive: [1] 105% | [2] 100% | [3] 101% | [4] 93.8% | [5] 96.2% | [6] 90.4% | [7] 88.3% | [8] 98% | [9] 90.2% | [10] 75.4%

CCOC(=O)/C=C1\SC(=Nc2ccc(C#N)cc2)N(CCN2C(=O)/C(=C/C(=O)OCC)SC2=Nc2ccc(C#N)cc2)C1=O
active: [8] 1.57% | [9] 9.39% | [10] 1.69%
inactive: [1] 80.8% | [2] 35.2% | [3] 24.2% | [4] 56.6% | [5] 87.4% | [6] 78.6% | [7] 63.7%

COC(=O)/C=C/c1cc(OC)c2c(c1)[C@@H](C(=O)OC)[C@H](c1ccc(OC)c(OC)c1)O2
inactive: [1] 31.4% | [2] 38.5% | [3] 45.5% | [4] 45.9% | [5] 64.1% | [6] 44.4% | [7] 22.1% | [8] 18.7% | [9] 22.9% | [10] 26%
